# Measurements taken from the supplement of paper PMC3334620.
# The full ranking holds about 33,000 sequences; the median of “E-score (-0.5 to 0.5)” is about -0.056, and the highest 2% start at about 0.38. This excerpt belongs to a sample that is enriched for the highest values.
# Molecular target: Stb4 (UniProt P50104)
# Assay: PBM E-score (8-mer binding enrichment) (E-score (-0.5 to 0.5)); higher = stronger / more preferred TF binding
# Conditions: protein concentration: 200 nM; construct: GST-DNA-binding domain
# Method: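 Universal 'all 10-mer' protein binding microarrays (Agilent AMADID 015681) probed with GST-tagged S. cerevisiae TFs (full-length or DBD) made by in vitro transcription/translation (PURExpress), about 100-200 nM. Bound TF was detected with fluorescent anti-GST. Each ungapped 8-mer (which stands for itself and its reverse complement) is scored by the PBM enrichment score (E-score), a modified Wilcoxon-Mann-Whitney statistic from -0.5 to +0.5, computed with the Universal PBM Analysis Suite. Scale: above 0.35 generally sequence-specific binding.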
# Sequence of UniProt P50104 (P50104 whole entry): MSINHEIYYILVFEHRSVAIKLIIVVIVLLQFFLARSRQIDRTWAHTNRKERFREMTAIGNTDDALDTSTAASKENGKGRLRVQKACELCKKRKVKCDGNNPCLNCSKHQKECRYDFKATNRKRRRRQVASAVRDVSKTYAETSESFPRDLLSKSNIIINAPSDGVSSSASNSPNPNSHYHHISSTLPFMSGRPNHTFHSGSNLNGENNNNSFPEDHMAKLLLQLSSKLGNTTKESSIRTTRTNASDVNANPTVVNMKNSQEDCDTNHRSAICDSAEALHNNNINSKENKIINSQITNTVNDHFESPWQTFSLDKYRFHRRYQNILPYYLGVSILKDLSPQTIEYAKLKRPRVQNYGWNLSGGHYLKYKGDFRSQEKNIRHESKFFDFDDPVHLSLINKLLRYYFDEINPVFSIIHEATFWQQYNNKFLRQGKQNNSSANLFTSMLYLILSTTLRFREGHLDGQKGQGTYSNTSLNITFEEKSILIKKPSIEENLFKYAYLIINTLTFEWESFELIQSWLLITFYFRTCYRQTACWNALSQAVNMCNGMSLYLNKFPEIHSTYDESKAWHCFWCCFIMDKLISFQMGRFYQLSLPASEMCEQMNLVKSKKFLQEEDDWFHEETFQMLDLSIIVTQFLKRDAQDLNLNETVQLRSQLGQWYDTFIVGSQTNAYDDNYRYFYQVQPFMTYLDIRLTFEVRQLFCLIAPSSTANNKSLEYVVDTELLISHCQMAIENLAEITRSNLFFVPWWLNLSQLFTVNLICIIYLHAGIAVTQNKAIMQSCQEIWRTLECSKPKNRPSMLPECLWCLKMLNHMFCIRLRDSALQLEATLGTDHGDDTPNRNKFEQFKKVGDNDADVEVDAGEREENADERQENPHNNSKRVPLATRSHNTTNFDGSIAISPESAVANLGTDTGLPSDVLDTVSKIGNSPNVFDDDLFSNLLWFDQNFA
row,Sequence,PBM E-score
1,CTTCTTTA,-0.0675
2,CTATCCGA,0.469
3,ACTATCGG,0.236
4,CGTGTTTA,-0.00808
5,GACTCGGC,0.327
6,CATCTCGG,0.458
7,CCATCACA,-0.197
8,TGCGGAAA,0.299
9,ACGAATCG,0.0102
10,ATTGGTTC,0.0474
11,CTAGCCGC,0.21
12,CGATCATC,0.0839
13,CGCGCCTA,0.0819
14,CCCGCCGA,0.367
15,GACCCGAA,0.428
16,ATAGGATA,-0.00309
17,CATCGGAA,0.435
18,ACATAGAG,-0.166
19,CGCGACTC,-0.0117
20,CACGGAAG,0.36
21,GGGTCTAA,-0.0158
22,AGCATCCA,-0.115
23,TCGGAAAA,0.451
24,CTGGGAAA,-0.168
25,AGTCGGAT,0.429

row,Sequence,PBM E-score
1,GCTCCAAC,-0.111
2,GGCGTCAC,-0.0997
3,AGTGTGAT,-0.0318
4,CGCCGATC,0.241
5,GCTCCGGA,0.346
6,ACCAGGCG,-0.159
7,CTCGGTGC,0.244
8,CTTCGGCC,0.218
9,CCGGGCCC,0.303
10,ACCGGAGG,0.228
11,GAGTCGGC,0.223
12,GGTCCGAC,0.292
13,CGGTGGAG,0.121
14,CCGCTATA,0.0382
15,CATTTAGG,-0.174
16,ACTGGGCT,-0.0497
17,AATGTGGA,-0.0863
18,CCGGTCCG,0.389
19,ACTGATCT,-0.0326
20,CTTTCCAC,0.0376
21,ACTCCTCT,-0.061
22,ACGAGGAG,-0.349
23,ACCGAGGA,0.323
24,GAACCGTA,0.0316
25,CTCGAGCA,-0.0413

row,Sequence,PBM E-score
1,CAGCTCGA,-0.144
2,AGGCTGGG,-0.236
3,CACCCAAA,-0.0471
4,CTTGCCGA,0.396
5,ACTTCCGC,0.379
6,AAATTCCA,-0.0536
7,AATATCCC,0.247
8,CACGAATA,-0.22
9,CGTCGGCA,0.38
10,CCGGAAAA,0.441
11,GGGTCACA,-0.0305
12,CAAGCGAG,0.0404
13,ACGAGATC,-0.0355
14,CTTCGAGA,-0.257
15,TTCCACAA,0.0123
16,CTTCGAAC,-0.00115
17,TATCCCAA,0.0571
18,AGTAAAAC,-0.181
19,AAGGCTAG,-0.127
20,GGACATAC,0.0378
21,AGTTTCCC,0.132
22,CGACCAAG,-0.184
23,ACGAGGCC,-0.0545
24,ACGTTCCT,-0.168
25,GATCGGAA,0.425

row,Sequence,PBM E-score
1,AACGACGT,-0.166
2,ATCTCTAA,0.0304
3,ATACCCGA,0.476
4,GCGAGTCC,-0.0651
5,AGATCGAT,-0.16
6,AACAGTAG,-0.0759
7,ATCCCTTC,-0.183
8,TCGGCACA,0.441
9,GTTCCGCA,0.293
10,ACAGGACA,-0.0558
11,GATAGCGA,-0.0238
12,CAGCGCGG,0.148
13,AGTGACAT,-0.243
14,CCGAACCA,0.356
15,AAATTCCC,0.167
16,TACGAGGA,-0.193
17,AAAGCAAG,0.149
18,AACCGAAC,0.356
19,CGACATTA,0.187
20,TAATCCCA,-0.0875
21,GTTCGGTA,0.425
22,GTCGTCCA,-0.096
23,CCGATATC,0.297
24,ATGACGAC,0.0312
25,TATGAAGA,-0.0238

row,Sequence,PBM E-score
1,GATTCCCA,-0.109
2,CGCTAGAA,-0.154
3,AGTTCCGG,0.419
4,CCAGTTGC,-0.0304
5,ACCTCGTC,-0.0708
6,CGAACCGC,0.0494
7,GACCCAAC,-0.116
8,CGGTCTGC,-0.0321
9,CGGATATA,0.452
10,CCGAATCA,0.361
11,AGGACCCC,-0.0529
12,CATCAACC,0.00345
13,CACCGCAA,0.0924
14,ATTCCCGG,0.372
15,CGGAAAGA,0.407
16,CAATCCGG,0.244
17,GTCGAACA,-0.044
18,AATGCCGT,0.277
19,CTCGGCCA,0.251
20,AACAACTT,-0.165
21,AATGTGAT,-0.15
22,ATTCGGGA,0.415
23,AGGATGAA,-0.0759
24,AAATTCCG,0.387
25,AGGCAGAC,-0.1

row,Sequence,PBM E-score
1,AAAGTTAG,-0.00674
2,GCTTCCAA,-0.147
3,AATCCGCA,0.157
4,CAACTAGA,-0.182
5,CACCGTCA,-0.13
6,CGGAATAA,0.384
7,CCGGCACA,0.307
8,CGGGCCCA,0.11
9,CCTTCTTA,-0.143
10,ATCCGAGG,0.481
11,AAGTGCGG,0.226
12,ATGTGCCC,-0.048
13,GATGCCGC,0.0124
14,CCGACGCG,0.397
15,CATCAGGC,-0.149
16,GTCGAAAA,-0.122
17,TCGGCTAA,0.455
18,CCGAGGAC,0.371
19,GCCACCGC,-0.0977
20,AGTTCATC,-0.107
21,TCTCCGCA,0.147
22,ATCGGAAA,0.424
23,ATTTCGAG,-0.0811
24,GGGTCTCA,8e-05
25,ATCCGATA,0.448

row,Sequence,PBM E-score
1,TCTTCCAA,-0.0347
2,AACAAGAG,-0.186
3,CTGATGTC,0.0602
4,CGGGCCGA,0.435
5,CTGAAGTC,0.0307
6,AAGCTGAT,0.104
7,GTAAGACA,-0.166
8,CCCCGATA,0.145
9,ACGTTCCG,0.398
10,AGTGATTG,-0.0135
11,GATGCCAC,-0.0531
12,CCCGTACC,0.245
13,TCGAGGCA,-0.187
14,CATTCCGG,0.358
15,ACGGCAAA,0.243
16,CCGAACTC,0.374
17,ACTTCCGA,0.479
18,CTCCGAGC,0.428
19,ATCGGACA,0.196
20,AGTTTTCG,0.152
21,CCTCGGTA,0.38
22,ACGAGGTA,-0.0352
23,ACCTCGCC,-0.0213
24,ATAGTCGC,-0.076
25,CACGGAAA,0.352

row,Sequence,PBM E-score
1,TAACCCGA,0.385
2,CTGTGGGA,-0.145
3,GAAGAGTC,-0.0545
4,ATGTCGTA,-0.29
5,AAAGTCGC,0.0621
6,ATCCGGGA,0.368
7,CGGCTAAA,0.388
8,CGGAAAAC,0.37
9,CCAGGCTA,-0.289
10,CAGGATAG,-0.0723
11,ACCCGAAT,0.425
12,ACCCAATG,-0.174
13,ACGAGCAA,-0.0941
14,AATCGGAG,0.277
15,CTCCGAAA,0.357
16,CCGGAACC,0.41
17,CTGTCGGA,0.353
18,CTACAGTC,-0.214
19,CTTTCGGA,0.432
20,ATTCCGGC,0.354
21,AATTCCGA,0.46
22,ATGACCCA,-0.283
23,AGTTCGTA,0.0255
24,CCGGTCCC,0.282
25,GATTAGCA,-0.177

row,Sequence,PBM E-score
1,TCCGAACA,0.447
2,ATCGAGAA,-0.157
3,ATGCCGTG,0.00847
4,AGAGCCGA,0.39
5,GAGTAATC,-0.0725
6,GCGGTTAA,0.17
7,AAGGCCAA,-0.173
8,CCGACCCC,0.214
9,GTCCATTA,-0.172
10,CGGAAATA,0.429
11,ATTCGGCC,0.271
12,CTTTCCCA,-0.053
13,ACTACCCG,0.401
14,CACCTGCG,-0.018
15,CCGGGTAC,0.375
16,GTCGAAAC,-0.0645
17,AGCTTCCA,0.0259
18,ACGTCGGG,0.349
19,CGATCCGC,0.325
20,AATCGGAA,0.425
